# Test results reported in the supplement of paper PMC6555819.
# Legend:
# Test in all cases: PBM binding z-score (relative to random genomic background probes); higher = stronger binding; sequences stand for … in GC…GCGATTGACAGCGTAGAATGAAGG
# [1] = system: FXR:RXRa (NR concentration 270 nM, RXRa partner concentration 90 nM)
# Procedure, shortened: (§1)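 Binding buffer was PBS pH 7.4 with 2% milk, 0.02% Triton X-100, 1 mM DTT, 0.2 mg/mL BSA and 0.4 mg/ml salmon testes DNA. In it, ligand-free nuclear receptor dimers were incubated 1 h on custom Agilent 4×180K protein-binding microarrays carrying double-stranded probes. Antibodies against each partner (one per run) detected binding, and z-scores were calculated against random background probes after regression normalization of scanned fluorescence.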
# [2] = system: LXRa:RXRa (NR concentration 270 nM, RXRa partner concentration 90 nM)
# Procedure, shortened: as §1
# [3] = system: LXRa homodimer (NR concentration 270 nM)
# Procedure, shortened: as §1
# [4] = system: LXRb:RXRa (NR concentration 270 nM, RXRa partner concentration 90 nM)
# Procedure, shortened: as §1
# [5] = system: LXRb homodimer (NR concentration 270 nM)
# Procedure, shortened: as §1
# [6] = system: PPARa:RXRa (NR concentration 270 nM, RXRa partner concentration 90 nM)
# Procedure, shortened: as §1
# [7] = system: PPARg:RXRa (NR concentration 180 nM, RXRa partner concentration 90 nM)
# Procedure, shortened: as §1
# [8] = system: PPARg:RXRa 270nM:90nM, anti-RXR (NR concentration 270 nM, RXRa partner concentration 90 nM)
# Procedure, shortened: as §1
# [9] = system: PPARg:RXRa 30nM:10nM, anti-RXR (NR concentration 30 nM, RXRa partner concentration 10 nM)
# Procedure, shortened: as §1
# [10] = system: PPARg:RXRa 90nM:30nM, anti-RXR (NR concentration 90 nM, RXRa partner concentration 30 nM)
# Procedure, shortened: as §1
# [11] = system: PPARg:RXRa DBDmut IVT, anti-RXR (DBD mutation: RXRa K156A/R161A, NR concentration 270 nM, RXRa partner concentration 90 nM)
# Procedure, shortened: as §1
# [12] = system: PPARg:RXRa IVT, anti-PPARg (NR concentration 270 nM, RXRa partner concentration 90 nM)
# Procedure, shortened: as §1
# [13] = system: PPARg DBDmut:RXRa IVT, anti-PPARg (DBD mutation: PPARg1 K132A/R137A, NR concentration 270 nM, RXRa partner concentration 90 nM)
# Procedure, shortened: as §1
# [14] = system: PPARg DBDmut IVT, anti-PPARg (DBD mutation: PPARg1 K132A/R137A, NR concentration 270 nM)
# Procedure, shortened: as §1
# [15] = system: PPARg homodimer (NR concentration 180 nM)
# Procedure, shortened: as §1
# [16] = system: PXR:RXRa (NR concentration 270 nM, RXRa partner concentration 90 nM)
# Procedure, shortened: as §1
# [17] = system: PXR homodimer (NR concentration 270 nM)
# Procedure, shortened: as §1
# [18] = system: RARa:RXR (NR concentration 270 nM, RXRa partner concentration 90 nM)
# Procedure, shortened: as §1
# [19] = system: RARa homodimer (NR concentration 270 nM)
# Procedure, shortened: as §1
# [20] = system: RARb:RXRa (NR concentration 270 nM, RXRa partner concentration 90 nM)
# Procedure, shortened: as §1
Sequence,PBM binding z-score [1],PBM binding z-score [2],PBM binding z-score [3],PBM binding z-score [4],PBM binding z-score [5],PBM binding z-score [6],PBM binding z-score [7],PBM binding z-score [8],PBM binding z-score [9],PBM binding z-score [10],PBM binding z-score [11],PBM binding z-score [12],PBM binding z-score [13],PBM binding z-score [14],PBM binding z-score [15],PBM binding z-score [16],PBM binding z-score [17],PBM binding z-score [18],PBM binding z-score [19],PBM binding z-score [20]
GCTGCTAGGTCAACTGGTGGTCAGCTAAAGCTCG,4.15,3.04,-0.00351,1.99,-0.442,3.55,2.75,3.48,0.603,2.25,4.77,4.33,-0.118,-0.735,2.55,1.61,-0.644,3.34,-0.0343,4.23
GCGATTAGTTGAAAGGGCAACCGAATGATTCTCG,0.286,0.514,-0.112,0.595,-0.521,1.88,1.74,3.51,1.24,2.72,0.242,0.29,-0.291,-0.4,0.619,0.575,0.0647,1.43,-0.197,1.87
GCAGACAGGTGAATCGCAGGTAACTCAGGGTGGC,-0.281,-0.0182,-0.726,-0.203,-1.12,0.748,0.386,-0.0895,-0.47,-0.296,0.726,0.657,-0.695,-0.904,-0.727,-0.313,-0.959,0.0382,-0.689,0.443
AATCGGAGGACAAAGGTCAGAGCTACGCCAGTGA,4.21,4.44,1.79,3.53,0.469,5.18,8.17,7.23,6.45,7.59,0.506,4.15,0.0778,-0.0229,2.97,3.75,0.501,4.48,0.693,4.54
TAGACTAGGTCATGGGCCAGTATACCACGCGAAC,3.63,2.6,0.103,1.81,0.438,4.41,7.24,6.34,4.78,6.07,5.98,6.8,1.6,0.962,1.38,1.04,0.462,2.1,0.407,3.49
CGAACTAGGTCTTCCAGGACAGTGAATACATTGA,0.011,-0.496,0.128,-0.568,-0.706,0.796,0.846,0.622,-0.0415,0.143,4.68,3.48,0.439,0.129,-0.375,-0.421,-0.138,-0.242,-0.331,0.384
CCTATTAGTTGTCCATAAGGGCAACCGAAGCTCG,0.902,0.553,0.8,0.558,1.17,0.459,0.174,0.706,-0.0798,0.365,0.332,0.804,0.706,1.02,1.69,0.563,0.996,1.1,2.11,1.44
ATATGTAGTTTAGCTGGGGTCATTCAGACTAGGC,4.14,4.3,2.38,4.58,1.66,4.45,1.66,2.42,0.899,1.87,1.04,1.41,1.71,2.11,1.95,5.98,3.93,5.81,1.36,2.74
CCGACTGGGGCAGAAAGGTTACCCTACCATCCGG,0.191,0.465,-0.126,0.448,-1.02,1.5,1.17,2.33,0.336,1.78,1.23,1.93,-1.08,-1.51,0.207,0.618,-0.304,1.34,-0.533,1.73
GGAGCGAGGGCAAAGTTGATAGCATCTGTCGACG,0.977,0.574,-0.435,0.182,-0.792,2.54,3.16,4.11,2.37,3.6,0.739,1.35,-0.304,-0.838,-0.183,0.839,-0.0464,1.21,-0.259,2.14
CCAGACAGGTGAAACGTAACTCAGTCTGGTACGC,-0.253,-0.0571,-0.351,-0.105,-0.651,0.658,0.947,0.946,-0.101,0.589,2.48,0.769,-0.823,-0.558,0.378,-0.325,-0.322,0.0493,0.128,0.621
ATCGCAAGGTCGAGGTGAGTATAGAGAAAGGGAA,1.56,0.947,-0.582,0.995,-0.275,2.5,1.05,0.957,0.1,0.379,-0.0497,1.28,0.589,-0.0017,-0.0351,1.04,-0.378,1.52,-0.173,2.75
GGAACCAGGGCATTCGAGTTGATAGCATGGCGAT,1.3,0.74,-0.0183,0.0646,0.153,1.69,0.973,0.862,-0.134,0.0636,3.39,2.91,-0.295,0.956,1.01,2.12,0.865,0.882,0.0816,1.72
TCTGCTACGTCAACGATGGTCAGCTAATCTGCTA,-0.231,-0.136,-0.622,-0.384,-0.541,-0.191,0.00276,0.525,1.6,1.1,0.824,-0.0517,-0.273,0.303,-1.54,-0.555,-0.856,-0.492,-1.62,-0.0266
